Screens: PubChem BioAssay, National Center for Advancing Translational Sciences (NCATS)
Sampled rows, rich in hits. Any-hit rate of the full collection: about 12%.
JMJD2A Tudor inh – inhibitors of human JMJD2A Tudor domain; O75164; Potency, µM (titrated, usually from 114 µM), for inactives: at the top dose activity change, negative = inhibition, hits mostly inhibitors; hit rate 4.4% among 390,000; AID 504339; AlphaScreen JMJD2A-Tudor / H3K4me3 peptide binding; further: on the % scale 0 is the no-effect control and ±100 the full control effect; nearly all actives have a fitted effect of over 50% in size
Sfp inh – inhibitors of Bacillus subtilis Sfp phosphopantetheinyl transferase; Q9F4F7; Potency, µM, inactives show largest response in the series, negative = inhibition, actives largely listed as inhibitors; Biochemical Sfp PPTase activity, qHTS; hit rate 3.5% among 310,000;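 further: the enzyme is Sfp with the accession as filed and its product quenches rhodamine fluorescence; 0% = enzyme reaction without inhibitor and -100% = no enzyme wells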
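Reaction rates are the 30-min fluorescence difference (ex 525, em 598 nm) in wells containing 15 nM Sfp, 5 uM rhodamine-CoA and 12.5 uM BHQ-2-YbbR at pH 7.6 with 10 mM MgCl2.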
BAZ2B block – BAZ2B (human) inhibition. Q9UIF8. AID 504333. hit rate 4.4% among 360,000. Potency, µM (top dose mostly 114 µM), for the others: at the top dose activity change, negative = inhibition, hits mostly inhibitors. AlphaScreen BAZ2B-H3K14Ac peptide displacement; further: on the % scale 0 is the no-effect control and ±100 the full control effect; nearly all actives have a fitted effect of over 60% in size
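BAZ2B 50 nM plus b-H3(5-23)K14Ac 50 nM, PBS pH 7.4/0.01% Tween-20, 30 min RT; compound added (max 110 uM), 30 min RT; streptavidin donor/Ni-chelate acceptor beads 10 ug/mL final, 20 min dark; AlphaScreen read.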
G9a block – G9a (human) methyltransferase inhibition; Potency, µM (top dose mostly 102 µM), for inactives: at the top dose activity, negative = inhibition, most hits filed as inhibitors; hit rate 8.8% among 350,000; G9a H3K9 monomethylation, AlphaScreen, 2 h; Q96KQ7; further: on the % scale 0 is the no-effect control and ±100 the full control effect; nearly all actives have a fitted effect of over 75% in size
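Using a bead-based AlphaScreen, monomethylated H3K9 product from 2 h room-temperature reactions (G9a 20 nM, peptide 500 nM, SAM 20 uM) was detected with 0.5 ug/mL rabbit anti-H3K9me1 antibody.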
L3MBTL1 block – inhibitors of human L3MBTL1 | Q9Y468 | AlphaScreen L3MBTL1–H3K9me1 peptide binding | Potency, µM (doses to about 57.1 µM), inactives show top-dose activity, negative = inhibition, hits mostly inhibitors | hit rate 0.66% among 230,000 | AID 485360; further: on the % scale 0 is the no-effect control and ±100 the full control effect; nearly all actives have a fitted effect of over 60% in size
Target sequence (Q9Y468 whole entry, looked up): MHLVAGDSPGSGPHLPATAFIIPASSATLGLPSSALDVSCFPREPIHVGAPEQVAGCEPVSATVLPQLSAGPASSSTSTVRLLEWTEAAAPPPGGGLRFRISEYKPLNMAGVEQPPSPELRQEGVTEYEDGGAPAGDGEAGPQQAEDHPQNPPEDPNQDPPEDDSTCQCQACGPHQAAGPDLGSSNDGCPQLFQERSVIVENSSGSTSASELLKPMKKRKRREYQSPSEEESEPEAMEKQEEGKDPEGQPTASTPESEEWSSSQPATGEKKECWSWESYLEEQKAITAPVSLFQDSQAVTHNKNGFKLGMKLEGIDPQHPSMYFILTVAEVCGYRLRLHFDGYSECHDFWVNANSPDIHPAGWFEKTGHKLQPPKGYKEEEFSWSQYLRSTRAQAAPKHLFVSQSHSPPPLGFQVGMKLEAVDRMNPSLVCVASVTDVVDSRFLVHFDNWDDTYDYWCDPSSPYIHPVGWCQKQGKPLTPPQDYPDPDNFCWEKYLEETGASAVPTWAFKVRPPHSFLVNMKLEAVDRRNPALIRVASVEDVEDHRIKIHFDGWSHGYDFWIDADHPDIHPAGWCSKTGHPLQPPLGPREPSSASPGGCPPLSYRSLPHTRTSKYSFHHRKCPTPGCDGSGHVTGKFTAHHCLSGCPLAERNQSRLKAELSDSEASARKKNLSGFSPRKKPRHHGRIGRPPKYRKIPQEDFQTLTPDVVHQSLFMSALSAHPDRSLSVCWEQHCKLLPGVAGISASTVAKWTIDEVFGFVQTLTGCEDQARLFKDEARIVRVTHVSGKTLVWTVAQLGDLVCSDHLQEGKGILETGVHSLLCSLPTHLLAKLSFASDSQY
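L3MBTL1 (50 nM) pre-complexed 30 min with biotinylated H3(1-15)K9me1 peptide (75 nM), then compounds added for 30 min at room temperature; AlphaScreen streptavidin donor/nickel chelate acceptor beads (10 ug/mL final) read after 30 min dark incubation.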
HP1b binding inh – inhibitors of HP1-beta chromodomain binding to methylated histone tails. AlphaScreen HP1-beta / biotin-H3K9me3 peptide binding. Potency, µM (top dose mostly 114 µM), for inactives: top-dose activity change, negative = inhibition, most hits filed as inhibitors. hit rate 0.56% among 390,000; further: nearly all actives have a fitted effect of over 70% in size
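AlphaScreen: HP1-beta (50 nM) preformed 30 min with biotin-H3(1-18)K9me3 peptide (50 nM) in PBS pH 7.4, 0.01% Tween-20. Compound added for 30 min at RT, then streptavidin donor/nickel chelate acceptor beads (10 ug/mL) for 30 min.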
Active calls of the source: *; u = inconclusive; x = not tested or not shown; ! = not confirmed by another sample; [ ] = dose if it differs, or a comment. The call rests on the fitted dose curve; in most records, active means well fitted curve in the direction sought with a large enough effect; inconclusive means small, poorly fitted or top-dose-only effect, or another doubt; inactive means no such curve, though single readings can be large; an effect the other way counts as inactive or inconclusive. Potency means the concentration at half of the fitted maximal effect.

SMILES | JMJD2A Tudor inh | Sfp inh | BAZ2B block | G9a block | L3MBTL1 block | HP1b binding inh
O=C(O)CCn1c(-c2ccccn2)nc2ccccc21 | 22.4µM* | -20.9% | -6.5% | x | u | -15.6%
Cc1ccc(/C(O)=C2\C(=O)C(=O)N(Cc3cccnc3)C2c2ccccc2[N+](=O)[O-])cc1 (centres undefined) | -27.4% | u | -22.0% | 56.2µM* | 6.6% | 3.0%
COc1ccc(-n2c3c(c(=O)[nH]c2=O)C(NC(=O)c2ccccc2Cl)(C(F)(F)F)C(=O)N3)cc1 (centres undefined) | -15.5% | x | -4.3% | 7.5%[59 µM] | x | 17.2%
CN1CCN(c2c(F)cc3c(=O)c(C(=O)O)cn4c3c2SCC4)CC1 | -8.6% | 3.2% | u | 7.94µM*! | -19.4% | 28.6%
CCOC(=O)c1sc(NC(=O)CNCc2ccccn2)c(C(=O)OCC)c1C | u | 9.3% | 28.2µM* | x | -17.7% | 9.3%
Cn1c2[n+](c3ccc(Cl)cc3c1=O)Cc1ccccc1-2 | -14.6% | -16.0% | -6.0% | 28.2µM* | x | 45.0%
COc1ccc(Br)cc1C(=O)NC(=S)Nc1ccc(Cl)c(C(=O)O)c1 | -21.8% | 44.7µM* | -10.5% | 20µM* | x | u
CCN(CC)CCOc1ccc2c(c1)C(=O)c1cc(OCCN(CC)CC)ccc1-2 | x | 11.4% | x | -43.5%[2.33 µM] | x | x
CCOC(=O)C1CCCN(Cc2c(C(=O)N3CCOCC3)nc3ccccn23)C1 (centres undefined) | 1.7% | 2.8% | 10.5% | x | 12.5% | 7.2%
CC1CCN(S(=O)(=O)c2ccc3c(c2)N(CC(=O)N2CCN(c4ccc(Cl)cc4)CC2)C(=O)CO3)CC1 | -14.2% | x | -16.6% | 1.2%[59 µM] | x | 39.7%
CC1CCC/C(=N\NC(=S)Nc2ccccc2)C1 (centres undefined) | 79.4µM* | -12.6% | u | 7.94µM* | -10.5% | -13.3%
COc1ccc(CNc2ccncc2)c(OC)c1OC | -6.2% | x | x | x | x | 52.4%
Cc1ccc(-n2c(=O)c3ccc(C(=O)NCc4ccco4)cc3n(CC(=O)Nc3ccccc3C(F)(F)F)c2=O)cc1 | -17.5% | x | 1.3% | 4.3%[59 µM] | x | 15.1%
CCOC(=O)c1cccc(NC(=O)N2CC(CC)Sc3ccccc32)c1 (centres undefined) | -5.6% | x | 1.1% | 5.8%[59 µM] | x | 28.9%
Cc1ccc(Cl)cc1N(C)C(=O)c1cc2c(Cl)nc3ccccc3c2s1 | 4.0% | x | -4.1% | 5.9%[59 µM] | x | 50.9%
O=C(O)C(c1ccccc1)N1C(=O)/C(=C/c2cccs2)SC1=S (centres undefined) | 3.98µM* | -13.1% | -9.7% | x | -9.2% | -20.0%
C#CCOCCOCCOCCNc1nc(N2CCN(C(=O)[C@H](CCCCN)n3cc(C(N)CO)nn3)CC2)nc(N2CCN(C(=O)[C@H](CCC(=O)O)n3cc(C(N)Cc4ccc(O)cc4)nn3)CC2)n1 (some centres undefined) | x | -29.7% | 17.8µM* | u | x | x
Cc1ccc(NC(=S)N/N=C2\CC(C)(C)Oc3ccc(O)cc32)cc1 | -32.0% | 30.5% | 0.1% | 19.6%[59 µM] | -7.7% | 0.7%
Cc1ccc(C)c(N2CCN(C(=O)c3c(C)oc4nc(C)nc(N5CCOCC5)c34)CC2)c1 | -31.4% | x | -5.5%[57.1 µM] | u | x | 4.3%
Cc1ccc(NC(=O)C(=O)NCC(c2cccnc2)N2CCN(C)CC2)cc1C (centres undefined) | -12.5% | x | -16.3% | -22.0%[59 µM] | x | 23.3%
O=C1C2C3CCC(C3)C2C(=O)N1Cc1ccco1 (centres undefined) | -10.4% | -6.4% | -16.3% | -2.8%[59 µM] | -5.0% | 43.2%
O=c1c2[nH]c3cc(Br)sc3c2cnn1Cc1ccccc1F | 39.8µM* | x | x | x | x | x
Cc1nc(N2CCCC2)ncc1C(=O)Nc1ccc(F)cc1F | -3.6% | x | -5.7% | 11.4%[59 µM] | x | 20.6%
CCOC(=O)C1Nc2ccc(Br)cc2C2C=CCC12 (centres undefined) | 39.8µM* | 28.2µM* | 44.7µM* | 3.55µM* | -27.8% | u
CC[C@]1(O)C[C@H]2CN(CCc3c([nH]c4ccccc34)[C@@](C(=O)OC)(c3cc4c(cc3OC)N(C=O)[C@H]3[C@@](O)(C(=O)OC)[C@H](OC(C)=O)[C@]5(CC)C=CCN6CC[C@]43[C@@H]65)C2)C1 | x | 16.1% | x | u | x | x
CC(C)CCNC(=O)c1ccc(C2SCC(=O)N2Cc2ccco2)cc1 (centres undefined) | -9.0% | 8.91µM* | 8.9% | u | 1.4% | 25.4%
